Compound activity from PubChem.
L3MBTL1 inh: inhibitors of human L3MBTL1. Potency, µM (doses to about 57.1 µM), for inactives: at the top dose activity, negative = inhibition, hits mostly inhibitors. Q9Y468. AlphaScreen L3MBTL1–H3K9me1 peptide binding. AID 485360. 0.66% of 230,000 active; further: on the % scale 0 is the no-effect control and ±100 the full control effect; nearly all actives have a fitted effect of over 60% in size
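Read-out is AlphaScreen signal from streptavidin donor and nickel chelate acceptor beads (10 ug/mL final each) bridging L3MBTL1 (50 nM) and biotinylated K9-monomethylated H3(1-15) peptide (75 nM), after 30 min compound exposure at room temperature.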
HP1b binding inh: inhibitors of HP1-beta chromodomain binding to methylated histone tails; Potency, µM (top dose mostly 114 µM), without a hit: at the highest dose activity change, negative = inhibition, hits mostly inhibitors; P83916; 0.56% of 390,000 active; AlphaScreen HP1-beta / biotin-H3K9me3 peptide binding; further: nearly all actives have a fitted effect of over 70% in size
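Compound inhibition of the preformed complex between 50 nM HP1-beta and 50 nM biotinylated H3K9me3 peptide was read by AlphaScreen. Buffer was PBS pH 7.4 with 0.01% Tween-20. Incubations ran 30 min at room temperature, with 10 ug/mL donor/acceptor beads.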
PLK1 PBD block: inhibitors of human PLK1 polo-box domain binding. P53350. Plk1 PBD binding of FITC phosphopeptide, fluorescence polarization. 2.8% of 360,000 active. AID 720504. Potency, µM, for the others: max response, negative = inhibition, usual class: inhibitors; further: series mostly up to about 57 µM; on the % scale 0 is the no-effect control and ±100 the full control effect; nearly all actives have a fitted effect of over 65% in size
Target sequence (P53350 whole entry, looked up, the tested form may be a part): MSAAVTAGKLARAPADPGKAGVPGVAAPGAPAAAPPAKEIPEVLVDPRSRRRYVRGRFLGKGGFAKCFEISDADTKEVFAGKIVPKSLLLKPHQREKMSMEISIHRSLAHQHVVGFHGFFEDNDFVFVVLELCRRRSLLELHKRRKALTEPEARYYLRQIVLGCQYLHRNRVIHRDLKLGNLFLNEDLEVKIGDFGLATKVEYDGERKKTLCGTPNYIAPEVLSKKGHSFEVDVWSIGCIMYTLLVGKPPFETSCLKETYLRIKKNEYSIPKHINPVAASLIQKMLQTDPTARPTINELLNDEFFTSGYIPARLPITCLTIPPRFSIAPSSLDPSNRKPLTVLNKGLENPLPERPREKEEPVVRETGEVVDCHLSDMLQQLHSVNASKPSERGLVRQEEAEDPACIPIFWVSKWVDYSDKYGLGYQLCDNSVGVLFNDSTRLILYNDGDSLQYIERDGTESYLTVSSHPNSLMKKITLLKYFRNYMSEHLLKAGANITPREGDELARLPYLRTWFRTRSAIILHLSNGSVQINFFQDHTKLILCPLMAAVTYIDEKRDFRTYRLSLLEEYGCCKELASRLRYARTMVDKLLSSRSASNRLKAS
JMJD2A Tudor: JMJD2A Tudor domain (human) inhibition; AlphaScreen JMJD2A-Tudor / H3K4me3 peptide binding; Potency, µM (series often up to 114 µM), without a hit: at the highest dose activity change, negative = inhibition, actives largely listed as inhibitors; 4.4% of 390,000 active; AID 504339; further: on the % scale 0 is the no-effect control and ±100 the full control effect; nearly all actives have a fitted effect of over 50% in size
VDR inh: vitamin D3 receptor (human) inhibition | P11473 | VDR-SRC2-3 peptide fluorescence polarization, 2 h | Potency, µM, for the others: max response, negative = inhibition, most hits filed as inhibitors | 0.93% of 400,000 active; further: on the % scale 0 is the no-effect control and ±100 the full control effect
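Reagent solutions, kept cold and dark, are dispensed first; compounds are then pinned in at 23 nl, plates briefly spun, and incubated 2 h at ambient temperature. Inhibition of VDR–SRC2-3 peptide binding is read by fluorescence polarization.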
BAZ2B block: blocks human BAZ2B | 4.4% of 360,000 active | AID 504333 | AlphaScreen BAZ2B-H3K14Ac peptide displacement | Potency, µM (highest dose often 114 µM), without a hit: top-dose activity change, negative = inhibition, most hits filed as inhibitors; further: on the % scale 0 is the no-effect control and ±100 the full control effect; nearly all actives have a fitted effect of over 60% in size
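Inhibition is scored as reduced AlphaScreen emission. The BAZ2B/b-H3(5-23)K14Ac complex (50 nM each) in PBS pH 7.4, 0.01% Tween-20 meets compound (up to 110 uM) for 30 min at RT before bead addition.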
Starred values were filed as active, the others as inactive; ! = not confirmed by another sample; [ ] = dose if it differs, or a comment. The list is not random: actives were taken first. Their share in the collection is about 6.9%. The call rests on the fitted dose curve; in most records, active means well fitted curve in the direction sought with a large enough effect; inconclusive means small, poorly fitted or top-dose-only effect, or another doubt; inactive means no such curve, though single readings can be large; an effect the other way counts as inactive or inconclusive. Potency means the concentration at half of the fitted maximal effect.

Results for Clc1ccc(CCNc2ncnc3c2c(-c2ccccc2)cn3-c2ccccc2)cc1 ?
HP1b binding inh: 34%; JMJD2A Tudor: -19%; VDR inh: 14%; BAZ2B block: -33%

How did Cc1ccc(NC(=O)c2sc(-n3nc(C)c(Cc4ccc5c(c4)OCO5)c3C)nc2C)cc1C do in these assays?
HP1b binding inh: 28%; JMJD2A Tudor: -24%; VDR inh: -4%; BAZ2B block: -6%

Results for Cn1nnnc1Sc1ncnc2scc(-c3cccc4c3sc3ccccc34)c12 ?
L3MBTL1 inh: -11%; HP1b binding inh: 27%; JMJD2A Tudor: 40µM*!; VDR inh: -4%

Results for CC1(C)C=Cc2c(ccc3c2OC[C@H](c2ccc(O)cc2O)C3)O1 ?
L3MBTL1 inh: -14%; HP1b binding inh: -20%; PLK1 PBD block: -5%; JMJD2A Tudor: 50µM*; VDR inh: 3%; BAZ2B block: 50µM*

What do the screens show for `Cc1cc(NC(=O)CSc2nnc(Nc3ccccc3C)s2)no1`?
L3MBTL1 inh: -6%; HP1b binding inh: -15%; PLK1 PBD block: 21µM*; JMJD2A Tudor: 0%[11.4 µM]; VDR inh: -15%; BAZ2B block: -20%

Results for COCCCNCCCOc1ccc(Cl)cc1Br ?
L3MBTL1 inh: 1%; HP1b binding inh: inconclusive; PLK1 PBD block: -11%; JMJD2A Tudor: 0.89µM*; VDR inh: 31%; BAZ2B block: inconclusive

Results for CCOC(=O)c1ccc(NCc2ccc(N(C)C)cc2)cc1 ?
L3MBTL1 inh: inconclusive; HP1b binding inh: -11%; PLK1 PBD block: -5%; JMJD2A Tudor: inconclusive; VDR inh: -14%; BAZ2B block: 11µM*

What do the screens show for `c1coc(-c2nc3ccccn3c2Nc2ccc3c(c2)OCCO3)c1`?
HP1b binding inh: inconclusive; JMJD2A Tudor: 56µM*; VDR inh: 6%; BAZ2B block: 45µM*

How did c1ccc(-c2csc(=Nc3cccnc3)n2CC2CCCO2)cc1 (centres undefined) do in these assays?
L3MBTL1 inh: -16%; HP1b binding inh: -11%; PLK1 PBD block: -9%; JMJD2A Tudor: inconclusive; VDR inh: -12%; BAZ2B block: inconclusive

How did O=c1c(N2CCN(c3cccc(Cl)c3)CC2)csc2ccc(Cl)cc12 do in these assays?
HP1b binding inh: 45%[57 µM]; JMJD2A Tudor: inconclusive; VDR inh: 2%; BAZ2B block: -1%

Results for CCn1cc(C(=O)O)c(=O)c2cc(F)c(N3CCN(C(=S)NC(=O)c4c(OC)cccc4OC)CC3)cc21 ?
HP1b binding inh: 4%; PLK1 PBD block: -9%; JMJD2A Tudor: inconclusive; VDR inh: 2%; BAZ2B block: 56µM*

What do the screens show for `COc1cccc(-c2nccc(NCc3cnc(C)cn3)n2)c1`?
VDR inh: -8%

How did CSc1ncc(C(=O)NCc2ccc(Cl)cc2)c(C(F)(F)F)n1 do in these assays?
HP1b binding inh: 34%; JMJD2A Tudor: 9%; VDR inh: 8%; BAZ2B block: 6%

How did CC(C)CN(CC(C)C)CC(O)COc1ccc([N+](=O)[O-])cc1 (centres undefined) do in these assays?
L3MBTL1 inh: 4%; HP1b binding inh: 40%; PLK1 PBD block: -5%; JMJD2A Tudor: -15%; VDR inh: -4%; BAZ2B block: 1%

What do the screens show for `Cc1ccccc1NC(=O)c1ccc(S(=O)(=O)N2CCCC2)cc1`?
HP1b binding inh: 23%; PLK1 PBD block: 2%; JMJD2A Tudor: 4%; VDR inh: 6%; BAZ2B block: -2%

How did CCOc1ccccc1N1CCN(CC(=O)Nc2nnc(CC)s2)CC1 do in these assays?
L3MBTL1 inh: 31%; HP1b binding inh: 33%; PLK1 PBD block: 2%; JMJD2A Tudor: -8%; VDR inh: 10%; BAZ2B block: 36%

What do the screens show for `CCOC(=O)C(O)(NC(=O)c1cccnc1)C(F)(F)F` (centres undefined)?
HP1b binding inh: 52%; PLK1 PBD block: 3%; JMJD2A Tudor: 8%; VDR inh: 3%; BAZ2B block: -31%

What do the screens show for `COc1cc(OC)cc(C(=O)Nc2ccc([N+](=O)[O-])cn2)c1`?
L3MBTL1 inh: 6%; HP1b binding inh: inconclusive; PLK1 PBD block: 27µM*; JMJD2A Tudor: inconclusive; VDR inh: inconclusive; BAZ2B block: -3%

Results for O=[N+]([O-])c1c(NCc2ccco2)ccc2nonc12 ?
L3MBTL1 inh: -8%; HP1b binding inh: 13%; PLK1 PBD block: -4%; JMJD2A Tudor: -12%; VDR inh: 0%; BAZ2B block: -24%

Results for CC1=C(C(=O)Nc2ccc(CC(=O)NCc3ccccc3C)cc2)SCCO1 ?
HP1b binding inh: 47%; PLK1 PBD block: -10%; JMJD2A Tudor: -16%; VDR inh: 2%; BAZ2B block: inconclusive

How did O=C1c2cccc3c(O)ccc(c23)C(=O)N1c1ccc(Cl)cc1 do in these assays?
HP1b binding inh: 38%; PLK1 PBD block: 4.7µM*; JMJD2A Tudor: 9%; VDR inh: 38%; BAZ2B block: 11%

How did Cc1ccsc1/C=C1/SC(N2CC(C)OC(C)C2)=NC1=O (centres undefined) do in these assays?
L3MBTL1 inh: -2%; HP1b binding inh: 9%; PLK1 PBD block: 30µM*; JMJD2A Tudor: -10%; VDR inh: -17%; BAZ2B block: 1%

What do the screens show for `O=[n+]1ccn([O-])c2ccccc21`?
VDR inh: -5%

Results for CSc1ccc(N/N=C(/C#N)S(=O)(=O)C(C)(C)C)cc1 ?
HP1b binding inh: inconclusive; PLK1 PBD block: 21µM*; JMJD2A Tudor: -26%[11.4 µM]; VDR inh: -10%; BAZ2B block: inconclusive

What do the screens show for `CCOC(=O)C1CN(c2cc3c(cc2F)c(=O)c(C(=O)O)cn3CC)OC1C(=O)OCC` (centres undefined)?
L3MBTL1 inh: 11%; HP1b binding inh: 13%; PLK1 PBD block: -1%; JMJD2A Tudor: 56µM*; VDR inh: 2%; BAZ2B block: inconclusive

How did COc1ccc(-c2n[nH]c(=S)n2C2CCCCC2)cc1 do in these assays?
L3MBTL1 inh: 2%; HP1b binding inh: 17%; PLK1 PBD block: -7%; JMJD2A Tudor: 7.1µM*; VDR inh: 1%; BAZ2B block: -7%

Results for Cc1ccc2nc(Cl)c(CNCc3ccccc3)cc2c1 ?
L3MBTL1 inh: 4%; HP1b binding inh: 61%; PLK1 PBD block: 24µM*; JMJD2A Tudor: 0%; VDR inh: -21%; BAZ2B block: -2%

What do the screens show for `Cc1nn(CCCC(=O)NCCc2ccc(Cl)cc2)c(=O)c2c1sc1ccccc12`?
HP1b binding inh: 32µM*; JMJD2A Tudor: 7.9µM*; VDR inh: 11%; BAZ2B block: 25µM*
